Experimental data published in PubChem BioAssay (Tox21).
Results filed as inconclusive are left out. A number with no mark means an inactive call. Activity calls are given as the source filed them. Unless noted, calls come from the whole dose curve.

Test: qHTS assay to identify small molecule antagonists of the vitamin D receptor (VDR) signaling pathway - cell viability counter screen (AID 743225; active = well fitted cell-killing curve with a large enough effect in the repeat runs; note: nearly all actives have a fitted effect of over 50% in size)
Conditions: VDR-bla HEK293T viability, CellTiter-Glo luminescence, 16 h; series mostly up to 61 µM; viability change, negative = cytotoxic: at the top concentration
In short: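 Viability counter screen run in the same wells as the beta-lactamase reporter assay: HEK 293T VDR-UAS-bla cells, 16 h compound exposure at 37C with 3 nM (final) 1-alpha,25-dihydroxyvitamin D3. CellTiter-Glo luminescence, 30 min, room temperature.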
% is set by controls: 0 for no effect and ±100 for the full control effect.

Structure (SMILES) | outcome | viability change, negative = cytotoxic
CC(C)CC(=O)CC(C)CC(C)C (stereo not given) | inactive | 
O=C(O)CCCCCCCCC(=O)O | inactive | 
CN(C)c1ccc(O)c2c1C[C@H]1C[C@H]3[C@H](N(C)C)C(=O)C(C(N)=O)=C(O)[C@@]3(O)C(=O)C1=C2O | inactive | 
NC(=S)NNC(N)=S |  | 13.2%
c1ccc(Oc2ccccc2)cc1 |  | 3.74%
CCCCCCCCCCN | inactive | 
O=[N+]([O-])c1ccc2nc[nH]c2c1 | inactive | 
C[Si]1(C)O[Si](C)(C)O[Si](C)(C)O[Si](C)(C)O1 | inactive | 
CC(C)c1cccc(C(C)C)c1 | inactive | 
O=C1c2ccccc2CCc2ccccc21 | inactive | 
CC(C)=CCl |  | 2.84% [at 78.8 µM]
C=CC[N+](C)(C)CC=C | inactive | 
COc1ccc([N+](=O)[O-])cc1N | inactive | 
O=C(O)c1ccc(C(=O)O)c(C(=O)O)c1 | inactive | 
NCCCCCCN | inactive | 
NCCNCCN | inactive | 
CCCCCC(=O)O |  | 1.74%
CC(C)(C)c1cc(Cc2cc(C(C)(C)C)c(O)c(C(C)(C)C)c2)cc(C(C)(C)C)c1O | inactive | 

Structure (SMILES) | outcome | viability change, negative = cytotoxic
COC(=O)CCCC(=O)OC |  | -15.4%
CN(C)c1ccc(Cc2ccc(N(C)C)cc2)cc1 | inactive | 
CC(C)OP(=O)(CP(=O)(OC(C)C)OC(C)C)OC(C)C | inactive | 
COC(=O)c1cccnc1 | inactive | 
CCOC(=O)n1ccn(C)c1=S |  | 1.07%
Cc1ccc(S(=O)(=O)N=C=O)cc1 | inactive | 
CC(CCl)OP(=O)(OC(C)CCl)OC(C)CCl (stereo not given) | inactive | 
CC(C)CCCCCCCOC(=O)CCCCC(=O)OCCCCCCCC(C)C | inactive | 
CC(=O)c1ccc(O)cc1 | inactive | 
C=C(C)CNCC | inactive | 
CCCCC(C=O)CC (stereo not given) |  | -3.35% [at 78.8 µM]
C=C(C)C(=O)OCC(C)C | inactive | 
CCNc1ccccc1 |  | -1.47% [at 78.8 µM]
O=C(O)/C=C/C(=O)O | inactive | 
CC(=O)OCc1ccco1 | inactive | 
O=C(O)c1cc2ccccc2cc1O | inactive | 
COc1ccc(OC)cc1 | inactive | 
N#Cc1ccccc1 | inactive | 

Test: qHTS assay to identify small molecule agonists of the NFkB signaling pathway (AID 1159509; active = well fitted curve in the direction sought with a large enough effect in the signal ratio in the repeat runs, not every such curve was filed as active; the % refers to the signal ratio)
Conditions: NFkB-bla ME-180 cells, beta-lactamase FRET ratio, 5 h; series mostly up to 61 µM; activation: at the top concentration
In short: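 ME-180 NFkB-bla, 2,000 cells/well, overnight plating; cpd pinned in DMSO, 5 h 37 C; B/G FRET substrate 1.5 h RT; ex 405, em 460/530 nm.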

Structure (SMILES) | outcome
CC(C)CC(=O)CC(C)CC(C)C (stereo not given) | inactive
O=C(O)CCCCCCCCC(=O)O | inactive
CN(C)c1ccc(O)c2c1C[C@H]1C[C@H]3[C@H](N(C)C)C(=O)C(C(N)=O)=C(O)[C@@]3(O)C(=O)C1=C2O | inactive
NC(=S)NNC(N)=S | inactive
c1ccc(Oc2ccccc2)cc1 | inactive
CCCCCCCCCCN | inactive
O=[N+]([O-])c1ccc2nc[nH]c2c1 | inactive
C[Si]1(C)O[Si](C)(C)O[Si](C)(C)O[Si](C)(C)O1 | inactive
CC(C)c1cccc(C(C)C)c1 | inactive
O=C1c2ccccc2CCc2ccccc21 | inactive
CC(C)=CCl | inactive
C=CC[N+](C)(C)CC=C | inactive
COc1ccc([N+](=O)[O-])cc1N | inactive
O=C(O)c1ccc(C(=O)O)c(C(=O)O)c1 | inactive
NCCCCCCN | inactive
NCCNCCN | inactive
CCCCCC(=O)O | inactive
CC(C)(C)c1cc(Cc2cc(C(C)(C)C)c(O)c(C(C)(C)C)c2)cc(C(C)(C)C)c1O | inactive
COC(=O)CCCC(=O)OC | inactive

Structure (SMILES) | outcome
CN(C)c1ccc(Cc2ccc(N(C)C)cc2)cc1 | inactive
CC(C)OP(=O)(CP(=O)(OC(C)C)OC(C)C)OC(C)C | inactive
COC(=O)c1cccnc1 | inactive
CCOC(=O)n1ccn(C)c1=S | inactive
Cc1ccc(S(=O)(=O)N=C=O)cc1 | inactive
CC(CCl)OP(=O)(OC(C)CCl)OC(C)CCl (stereo not given) | inactive
CC(C)CCCCCCCOC(=O)CCCCC(=O)OCCCCCCCC(C)C | inactive
CC(=O)c1ccc(O)cc1 | inactive
C=C(C)CNCC | inactive
CCCCC(C=O)CC (stereo not given) | inactive
C=C(C)C(=O)OCC(C)C | inactive
CCNc1ccccc1 | inactive
O=C(O)/C=C/C(=O)O | inactive
CC(=O)OCc1ccco1 | inactive
O=C(O)c1cc2ccccc2cc1O | inactive
CCNc1cccc(C)c1 | inactive
COc1ccc(OC)cc1 | inactive
N#Cc1ccccc1 | inactive

Test: qHTS assay to identify small molecule agonists of the NFkB signaling pathway - cell viability counter screen (AID 1159515); note: nearly all actives have a fitted effect of over 55% in size
Conditions: NFkB-bla ME-180 viability, CellTiter-Glo luminescence, 5 h; series mostly up to 61 µM; activity, negative = cytotoxic: at the top concentration
In short: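 Using the same wells as the NFkB reporter read, ME-180 NFkB-bla cells given compounds for 5 hr were assessed for viability via CellTiter-Glo, with luminescence taken after a 30 min room-temperature incubation.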

Structure (SMILES) | outcome
CC(C)CC(=O)CC(C)CC(C)C (stereo not given) | inactive
O=C(O)CCCCCCCCC(=O)O | inactive
CN(C)c1ccc(O)c2c1C[C@H]1C[C@H]3[C@H](N(C)C)C(=O)C(C(N)=O)=C(O)[C@@]3(O)C(=O)C1=C2O | inactive
NC(=S)NNC(N)=S | inactive
c1ccc(Oc2ccccc2)cc1 | inactive
CCCCCCCCCCN | inactive
O=[N+]([O-])c1ccc2nc[nH]c2c1 | inactive
C[Si]1(C)O[Si](C)(C)O[Si](C)(C)O[Si](C)(C)O1 | inactive
CC(C)c1cccc(C(C)C)c1 | inactive
O=C1c2ccccc2CCc2ccccc21 | inactive
CC(C)=CCl | inactive
C=CC[N+](C)(C)CC=C | inactive
COc1ccc([N+](=O)[O-])cc1N | inactive
O=C(O)c1ccc(C(=O)O)c(C(=O)O)c1 | inactive
NCCCCCCN | inactive
NCCNCCN | inactive
CCCCCC(=O)O | inactive
CC(C)(C)c1cc(Cc2cc(C(C)(C)C)c(O)c(C(C)(C)C)c2)cc(C(C)(C)C)c1O | inactive
COC(=O)CCCC(=O)OC | inactive

Structure (SMILES) | outcome
CN(C)c1ccc(Cc2ccc(N(C)C)cc2)cc1 | inactive
CC(C)OP(=O)(CP(=O)(OC(C)C)OC(C)C)OC(C)C | inactive
COC(=O)c1cccnc1 | inactive
CCOC(=O)n1ccn(C)c1=S | inactive
Cc1ccc(S(=O)(=O)N=C=O)cc1 | inactive
CC(CCl)OP(=O)(OC(C)CCl)OC(C)CCl (stereo not given) | inactive
CC(C)CCCCCCCOC(=O)CCCCC(=O)OCCCCCCCC(C)C | inactive
CC(=O)c1ccc(O)cc1 | inactive
C=C(C)CNCC | inactive
CCCCC(C=O)CC (stereo not given) | inactive
C=C(C)C(=O)OCC(C)C | inactive
CCNc1ccccc1 | inactive
O=C(O)/C=C/C(=O)O | inactive
CC(=O)OCc1ccco1 | inactive
O=C(O)c1cc2ccccc2cc1O | inactive
CCNc1cccc(C)c1 | inactive
COc1ccc(OC)cc1 | inactive
N#Cc1ccccc1 | inactive
